Drawing on PubChem BioAssay (NCI), this text covers growth inhibition for 16 compounds.

Each structure is given as a SMILES string. This is part of a sample that, as a whole, favours compounds with a hit. Of some 79,000 tested, about 15% had one in any assay. A number with no mark means an inactive call. No stated cut-off is given here; in the data, active means growth inhibition above about 70%; inactive means the rest.

A short description of the assay: NCI Yeast Anticancer Drug Screen. Data for the rad50 strain (AID 155).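 Further: 0% = growth of vehicle-only cultures of the same strain.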 The conditions noted are these: S. cerevisiae rad50 strain growth inhibition; at 50.0 µM; active compounds read high. A digest of the protocol:
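A DNA repair-deficient yeast mutant serves as the test organism; compound-induced growth inhibition is calculated against vehicle-treated cells.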
With `Cc1ccc(C(=O)C(O)c2ccc(C)cc2)cc1` (stereo unspecified), the growth inhibition is 35.6%.
Turning to `CC1(c2ccc(-c3ccccc3)cc2)NC(=O)NC1=O` (stereo unspecified), the growth inhibition is 3.55%.
With `N#CC(N)c1ccc(OCCCCCCCCCCOc2ccc(C(N)C#N)cc2)cc1` (stereo unspecified), the growth inhibition was 1.5%.
To `O=C1NC(=O)C(=C/C=C/C=C\C2C(=O)NC(=O)NC2=O)C(=O)N1` belongs -15.1%.
`C=C(C)C(=O)OCCOCC(CC)CCCC` (stereo unspecified): the growth inhibition is 11.2%.
On to `CCCCCC(C/C=N/N(C)C)C(O)(C(F)(F)F)C(F)(F)F` (stereo unspecified), for which the growth inhibition was 1.35%.
In the case of `CCOc1ccc(NC(=O)C(=O)CC(=O)c2sc(NNC(C)=O)nc2C)cc1`, the growth inhibition was -21.1%.
With `COc1ccc(Cc2ccccc2C(=O)c2ccc(OC)cc2)cc1` the figure was -14.7%; with `COc1c(C(=O)O)ccc(C(=O)NCCCCCN(O)C(=O)CCC(=O)NCCCCCN(O)C(=O)CCC(=O)NCCCCCN(O)C(C)=O)c1OC`, -7.25%; with `O=C1OC(c2ccc(Cl)cc2)=N/C1=C\c1c(Cl)cccc1Cl`, 6.9%.
Take `CCOC(=O)C1=C(C)Oc2cc3c(cc2C1c1ccc(OC)cc1)OCO3` (stereo unspecified): the growth inhibition was 3.9%.
For the compound `COc1ccc(-c2c3c(nc4nc(SCC(=O)c5ccc(Br)cc5)nc(N)c24)CCCC3)cc1OC`, the growth inhibition is 0.05%.
For `CCCC1(C)OCC(CCl)O1` (stereo unspecified), the growth inhibition was -41.6%.
Take `CCCCCCCCCCCC(=O)Nc1ccc(C(C)C)cc1`: the growth inhibition was 4.75%.
`COC(=O)C(O)(C(=O)OC)C1=C(N)C(=O)c2ccccc2C1=O`: the growth inhibition was 28.9%.
Turning to `CC12CCC3c4ccc(OC(=O)C56C=CC(=O)C5C5C=CC6CC5)cc4CCC3C1CCC2=O` (stereo unspecified), the growth inhibition was 11.6%.
